Assay outcomes: PubChem BioAssay, several laboratories
Only some compounds are listed: those with a hit (about 1.7% of all), similar ones and a draw of the others.
LYP inh 2 – PTPN22 phosphatase inhibitors, primary screen, biochemical, DiFMUP fluorescence, 2 µM; recombinant LYP catalytic domain; inhibition, % at 2 µM; Tyrosine-protein phosphatase non-receptor type 22 (Homo sapiens), Q9Y2R2; 96,000 compounds, 0.21% hits;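 active = inhibition at 2 µM at or above a set limit, the screen mean plus 3 SD, cut at about 24% in these data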;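 note: 0% = DMSO with enzyme and 100% = enzyme fully blocked by orthovanadate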
Target sequence (Q9Y2R2 whole entry, looked up, the tested form may be a part): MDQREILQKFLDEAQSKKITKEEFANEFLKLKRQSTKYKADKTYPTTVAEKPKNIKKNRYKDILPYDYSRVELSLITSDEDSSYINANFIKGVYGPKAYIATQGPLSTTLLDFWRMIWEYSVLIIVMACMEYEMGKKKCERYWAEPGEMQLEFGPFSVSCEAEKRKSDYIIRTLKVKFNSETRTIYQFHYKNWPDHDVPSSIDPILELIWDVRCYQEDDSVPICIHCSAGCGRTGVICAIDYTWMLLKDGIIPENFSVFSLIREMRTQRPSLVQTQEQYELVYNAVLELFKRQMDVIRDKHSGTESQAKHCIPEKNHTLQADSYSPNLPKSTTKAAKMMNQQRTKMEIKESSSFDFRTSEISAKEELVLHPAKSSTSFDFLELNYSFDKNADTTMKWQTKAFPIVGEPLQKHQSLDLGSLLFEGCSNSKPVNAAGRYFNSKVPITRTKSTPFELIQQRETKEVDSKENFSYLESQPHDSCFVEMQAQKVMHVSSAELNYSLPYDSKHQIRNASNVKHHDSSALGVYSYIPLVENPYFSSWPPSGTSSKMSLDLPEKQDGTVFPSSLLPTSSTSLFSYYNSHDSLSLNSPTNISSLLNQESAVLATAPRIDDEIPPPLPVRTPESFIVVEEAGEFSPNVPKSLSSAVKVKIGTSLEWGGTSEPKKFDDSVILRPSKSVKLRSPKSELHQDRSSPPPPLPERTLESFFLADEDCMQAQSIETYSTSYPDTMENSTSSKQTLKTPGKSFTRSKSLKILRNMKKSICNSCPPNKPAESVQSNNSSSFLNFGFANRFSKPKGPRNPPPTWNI
PTPN22 act – LYP phosphatase activators, primary screen, biochemical, DiFMUP fluorescence, 2 µM; activation, % at 2 µM; 96,000 compounds, 0.11% hits; AID 697, 2007; recombinant LYP; 0 = plate median, 100 = signal doubled; Tyrosine-protein phosphatase non-receptor type 22 (Homo sapiens), Q9Y2R2;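 active = activation at 2 µM above a set limit, the mean plus 5 SD, cut at about 37% in these data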
Measles CPE – compounds protecting cells from measles virus cytopathic effect, primary screen, measles RdRp inhibitor project, single point, MLSMR library, absorbance. protection (pct of control), % at 4 µM. Measles virus-infected cells, CPE protection. 140,000 compounds, 1.5% hits. AID 841, 2007; in the data active = protection mostly above about 24%, no sharp cut-off; inactive = mostly below about 26%
LYP act confirm – retest of PTPN22 activators, confirmation, biochemical, DiFMUP fluorescence, single concentration; activation, % at 2 µM; 100 tested, under 10 active; shares compounds with PTPN22 act; Recombinant LYP, activation; zero set by plate's median compound well; call rule not given here
* = called active by the depositor; · = no result shown.

SMILES	LYP inh 2	PTPN22 act	Measles CPE	others
O=C1NC(=O)N(Cc2ccccc2Cl)C(=O)/C1=C/N1CCOCC1	-43.4	43.3*	21.9	LYP act confirm=3.9
CCOC(=O)C1(c2ccccc2)CCN(CC(=O)Nc2cccc3ccccc23)CC1	·	·	7.8
Cc1nc2ccccc2c(=O)n1-c1ccc(F)cc1	·	·	31.0*
CN1C(=O)C(=Cc2ccc(N3CCOCC3)o2)C(=O)N(C)C1=O	·	·	24.6
CN(C)C1(CNC(=O)c2ccc(Cl)c(S(=O)(=O)NCc3ccco3)c2)CCCCC1	-7.1	5.4	22.9
COc1ccc(S(=O)(=O)Cc2ccc(C(=O)N3CCC4(CC3)OCCO4)o2)cc1	-0.1	-0.6	58.1
CCCN1C2CCCC1CC(NC(C)=O)C2 (stereo not given)	-1.7	0.6	48.8*
CCN1CCN(Cc2cc(C(C)(C)C)c(O)c(C(C)(C)C)c2)CC1	4.6	-2.4	60.1*
CC(NC(=O)Oc1ccccc1)C(c1cccs1)N1CCOCC1 (stereo not given)	-1.0	-4.5	16.8
CCOC(=O)c1c(N)n(CCN2CCCCC2)c2nc3ccccc3nc12	-4.9	2.6	4.0
O=C(COc1ccc(Br)cc1)N1CCN(Cc2ccncc2)CC1	-10.7	7.8	39.4
COc1cccc(CN2CCCCC2c2cccnc2)c1 (stereo not given)	-3.9	0.4	12.2
CC(=O)OC1(c2ccccc2)CCN(C)C2CCCCC21 (stereo not given)	·	·	11.3
O=C(Nc1cccc2ccccc12)c1nn(C23CC4CC(CC(C4)C2)C3)cc1Br	10.3	-7.6	37.7*
C1=C(c2c[nH]c3ccccc23)CCNC1	-16.6	17.2	2.9
C=CCn1c(O)c(C(C)=NCCO)c(=O)[nH]c1=O	-5.9	11.7	6.5
Cn1cc(C(=O)c2ccccc2)c2ccccc21	4.2	-7.3	11.7
C=CCn1c(O)c(C(CC)=NCCc2ccccc2)c(=O)[nH]c1=O	0.0	2.4	6.7
O=c1[nH]c2ccccc2o1	·	·	45.0*
Clc1ccc2c(c1)C(c1ccccc1Cl)=NCc1nnc(N3CCN(CCSc4ccccc4)CC3)n1-2	2.2	1.1	10.5
O=C(O)Cn1cc(C(=O)c2ccccc2)c2ccccc21	0.8	-5.1	39.8*
COc1ccc(C2C(C#N)=C(N)Oc3c2c(=O)oc2ccccc32)cc1Cn1cc([N+](=O)[O-])cn1 (stereo not given)	6.5	-4.2	24.4*
Clc1ccc2c(c1)C(c1ccccc1Cl)=NCc1nnc(N3CCN(CCOc4ccccc4)CC3)n1-2	·	·	27.5*
COC(=O)C1C2c3ccccc3OC1(C)N=c1s/c(=C/c3cn(C)nc3C)c(=O)n12 (stereo not given)	-4.3	3.6	6.4
CC(NCc1cccc(Cl)c1Cl)C(O)c1ccccc1 (stereo not given)	·	·	13.9
SMILES	LYP inh 2	PTPN22 act	Measles CPE	others
CC(C)N1CC=C(c2c[nH]c3ccccc23)CC1	-3.1	1.6	35.8*
CN1C(=O)C(=Cc2ccccc2Oc2ccc(Cl)c(F)c2)C(=O)N(C)C1=O	-8.4	11.9	4.4
O=C(Cn1cnc2ccccc2c1=O)NCCC(=O)N1CCC2(CC1)OCCO2	7.3	-5.7	17.1
CCCN(CC#CCOc1ccc(OC)cc1)CCC	6.3	-6.4	37.2*
OC(c1ccc(F)cc1)C(c1ccccc1)N1CCOCC1 (stereo not given)	-8.3	10.9	39.0*
C=CCn1c(O)c(C=NCCN2CCNCC2)c(=O)[nH]c1=O	9.9	-8.5	2.0
CNC(=S)NC1CC2CCCC(C1)N2CC(C)C (stereo not given)	4.8	-1.6	13.1
N=Cc1c(O)n(-c2cccc(Cl)c2)c(=O)[nH]c1=O	-1.6	1.5	5.6
O=C(Cc1ccccc1)N1CCN(C2CCCC2)CC1	-8.5	7.1	1.8
C(=NC12CN3CN(CN(C3)C1)C2)c1cccs1	11.3	-9.3	54.8*
Cc1nc2ccccc2c(=O)n1-c1ccccc1C(F)(F)F	-4.7	7.5	31.9
Fc1ccc(C(OCCN2CCCC2)c2ccc(Br)cc2)cc1 (stereo not given)	·	·	54.2*
O=c1[nH]c(=O)n(-c2cccc3ccccc23)c(O)c1C=NCc1ccc2c(c1)OCO2	-10.7	9.4	6.3
CCC(CC)N1CCN(C(=O)Cc2ccccc2)CC1	2.3	-1.8	42.9*
Cc1cccc(OCC(=O)N2CCN(Cc3ccncc3)CC2)c1	-18.4	18.0	42.5*
O=c1[nH]c(=O)n(CCC2=CCCCC2)c(O)c1C=NCCN1CCNCC1	-0.8	0.4	34.5*
C=CCn1c(O)c(C(C)=NCCc2ccccc2)c(=O)[nH]c1=O	-4.7	7.2	23.6*
COc1ccc(CN2CCCCC2c2cccnc2)cc1C (stereo not given)	-17.4	13.5	38.1*
O=c1[nH]c(=S)n(-c2ccccc2F)c(O)c1C=NCc1ccco1	·	·	7.6
Cc1cc(OCc2ccc([N+](=O)[O-])cc2)c2c3c(c(=O)oc2c1)CCCC3	11.6	-7.8	45.5*
COc1cc(/C=C2\C(=O)NC(=O)N(CCc3ccc(F)cc3)C2=O)ccc1O	·	·	10.6
COC(=O)C1=CO[C@@H](C)[C@@H]2CN3CC[C@@]4(C(=O)Nc5ccccc54)[C@@H]3C[C@H]12	·	·	9.6
CC(=O)NC1CC2CCCC(C1)N2 (stereo not given)	4.2	-5.2	28.1
Fc1ccc(C(OCCN2CCCC2)c2ccc(F)cc2)cc1	·	·	3.6
Cc1ccc2c(c1)C1CN(C)CCC1N2C(=O)COc1ccc(S(=O)(=O)N2CCOCC2)cc1 (stereo not given)	-9.7	5.3	13.4
SMILES	LYP inh 2	PTPN22 act	Measles CPE	others
COc1ccc(C(O)c2cc(OC)ccc2OP(=O)(N(C)C)N(C)C)cc1 (stereo not given)	·	·	1.6
C=C[C@@H]1C[C@@]1(C)[C@@H](NP(=O)(c1ccccc1)c1ccccc1)c1ccccc1	·	·	12.7
CC/C(=C\C=C\[C@@H]1C=C[C@@H]2CCC[C@H]2[C@@H]1C(=O)c1ccc[nH]1)[C@@H]1O[C@@H]([C@@H](C)C(=O)O)CC[C@@H]1C	25.4*	-25.8	3.8
COC(=O)[C@@H]1[C@@H](C(=O)OC)C2(c3ccccc3-c3ccccc32)N(c2ccc(Cl)cc2)N1C#N	18.2	-20.5	3.0
CCN1CCN(Cc2ccc(C)cc2)CC1	·	·	6.5
Cc1[nH]c2ccccc2c1/C=N/O	3.6	-2.4	8.2
O=c1[nH]c(N2CCN(Cc3ccc4c(c3)OCO4)CC2)nc2c1CCC2	7.7	-8.9	6.2
O=c1[nH]c(=O)n(-c2cccc(Cl)c2)c(O)c1/C=N/c1ccccn1	-4.6	4.0	4.0
Cc1cc(OCc2nn[nH]n2)c2c3c(c(=O)oc2c1)CCCC3	-7.8	7.8	4.2
CN1C(=O)C(=Cc2ccc(-c3cccc(Cl)c3)o2)C(=O)N(C)C1=O	·	·	20.0*
CCOc1ccc(-n2c(O)c(C=NCCN(CC)CC)c(=O)[nH]c2=O)cc1	-6.1	8.3	4.2
O=C1NC(=O)N(Cc2ccccc2)C(=O)/C1=C\N1CCCc2ccccc21	·	·	11.9
O=C(CSC1c2ccccc2-c2ccccc21)N/N=C/c1ccccc1O	4.0	-2.5	3.1
COc1ccccc1-n1c(O)c(C=NCCCn2ccnc2)c(=O)[nH]c1=O	-5.1	4.3	0.7
CC(C)Oc1ccc(C2C(C#N)=C(N)Oc3c2c(=O)oc2ccccc32)cc1 (stereo not given)	13.9	-11.3	15.6
CC1CC(NC(=O)C2C3CCC(O3)C2C(=O)O)CC(C)(C)C1 (stereo not given)	·	·	37.8
